Data taken from PubChem BioAssay (NCATS).
Inconclusive results are not listed. Active and inactive are the calls of the source. Calls come from the whole dose curve; as a rule, active = well fitted inhibition curve with a large enough effect; inconclusive = small, poorly fitted or top-dose-only effect; inactive = flat fitted curve, though single readings scatter.

Experiments:
Assay in all cases: qHTS profiling for inhibitors of Plasmodium falciparum proliferation (AID 504749); note: nearly all actives have a fitted effect of over 60% in size
Settings in all cases: P. falciparum in erythrocytes, SYBR Green DNA, 72 h
CP250 = system: CP250
Summary of the method: (§1)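 Fluorescence of SYBR Green-bound parasite DNA, read at 485/535 nm, served as the growth measure. Infected erythrocytes were cultured with compound 72 h; artemisinin (0.29 uM) and DMSO wells defined the normalization range.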

CP252 = system: CP252
Summary of the method: as §1

CP256 = system: CP256
Summary of the method: as §1

CP260 = system: CP260
Summary of the method: as §1

CP262 = system: CP262
Summary of the method: as §1

CP265 = system: CP265
Summary of the method: as §1

CP266 = system: CP266
Summary of the method: as §1

CP268 = system: CP268
Summary of the method: as §1

CP269 = system: CP269
Summary of the method: as §1

CP286 = system: CP286
Summary of the method: as §1

Measured: Potency
Potency is the fitted concentration of half-maximal effect.

CC[C@]1(O)CC2CN(CCc3c([nH]c4ccccc34)[C@@](C(=O)OC)(c3cc4c(cc3OC)N(C)[C@H]3[C@@](O)(C(=O)OC)[C@H](OC(C)=O)[C@]5(CC)C=CCN6CC[C@]43[C@@H]65)C2)C1 (stereo partly drawn)
active: CP250 3550 nM | CP252 3550 nM | CP256 2510 nM | CP260 158 nM | CP262 1070 nM | CP265 3980 nM | CP266 3790 nM | CP268 6750 nM | CP269 1900 nM | CP286 158 nM

CC(=O)O[C@H]1C(=O)[C@@]2(C)[C@H]([C@H](OC(=O)c3ccccc3)[C@]3(O)C[C@H](OC(=O)[C@H](O)[C@@H](NC(=O)c4ccccc4)c4ccccc4)C(C)=C1C3(C)C)[C@]1(OC(C)=O)CO[C@@H]1C[C@@H]2O
active: CP250 708 nM | CP252 178 nM | CP256 282 nM | CP260 355 nM | CP262 953 nM | CP265 891 nM | CP269 536 nM | CP286 178 nM
